Assay results as given in PubChem BioAssay (NCI).
About 83,000 compounds went through this panel and 20% of them were active in at least one assay; those are over-represented in the sample as a whole.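 Testing used 96-well plates and a 48-hour single-concentration exposure. Example: -40 means 40% of the starting cells died.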 Calls of active or inactive are those of the source. How the source made its calls: active means growth percent below 10; inactive means the rest.

system: MDA-MB-468 breast; test: NCI-60 one-dose screen, 48 h (100 = growth as untreated, 0 = no growth, -100 = all killed); settings: 10 µM unless noted

| SMILES | growth |
| --- | --- |
| CCCCCc1c(C)[nH]c(/C=C2\N=C(c3ccc[nH]3)C=C2CC)c1C | -92.1% (active) |
| O=C(O)c1cc([N+](=O)[O-])ccc1Oc1ccccc1 | 101% (inactive) |
| Cc1ccccc1C1N=C2Oc3ccccc3C=C2C(=O)N1 (centres undefined) | 21.8% (inactive) |
| CC1=C(C)C(=O)C(Nc2cccc(C(F)(F)F)c2)=C(Cl)C1=O | -65.6% (active) |
| COc1ccc(N=C(c2ccccc2)C2C(=O)c3ccccc3C2=O)cc1 | 72.5% (inactive) |
| COc1ccc(-c2c(N)n[nH]c2-c2ccc(Cl)cc2O)cc1OC | 84.1% (inactive) |
| Cc1ccc2c(c1)C(=O)C(c1c(-c3[nH]c(=O)c4ccc(C)cc4c3O)c(O)c3ccccc3c1O)=NC2=O | -23.1% (active) |
| CC(C)(C)OC[C@@H]1N=C(c2ccc(Br)cc2)Nc2nc3ccccn3c2C1=O | 45.6% (inactive) |
| NC1(c2ccc(-c3nc4ccn5c(=O)[nH]nc5c4cc3-c3ccccc3)cc2)CCC1 | -32.4% (active) |
| O=C1/C=C/[C@@H](O)[C@@H]2C[C@@H](O)C[C@H]2/C=C/CCC[C@H](CCc2cccc3ccccc23)O1 | -32.4% (active) |
| C#Cc1cccc(Nc2ncnc3ccc(NC(=O)c4ccccc4)cc23)c1 | -28.5% (active) |
| COc1ccc(NC(=S)N/N=C/c2ccccc2SSCCC(=O)OC[C@H]2O[C@H](O)[C@H](O)[C@@H](O)[C@@H]2O)cc1 | -8.32% (active) |
| Cc1nn(-c2ccccc2)c2nc3c(c(-c4ccc(Cl)cc4)c12)CNC1(CCSCC1)N3 | 93.1% (inactive) |
| CN(CCC#N)C(=O)Nc1ccccc1 | 109% (inactive) |
